# Source: PubChem BioAssay
# Hits are enriched below; roughly 0.54% of the tested compounds scored in any of these assays.
# BCR signal inh: chronic active BCR signaling inhibition. AID 493014. Potency, µM (highest dose often 46.1 µM), for inactives: at the highest dose activity change, negative = inhibition, hits mostly inhibitors. ABC-DLBCL IkBa-CBG/CBR reporter, luminescence ratio, 4 h. hit rate 0.05% among 340,000; active = well fitted inhibition curve with a large enough effect in the signal ratio, with a control signal flat, not every such curve was filed as active; inconclusive = small, poorly fitted or top-dose-only effect, or effect the other way, or a change in a side signal; the % refers to the signal ratio;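 note: potency is the fitted concentration of half-maximal effect; plate controls were basal doxycycline-induced cells for no effect and cells given 10 µM MG132 for full effect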
#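 TMD8 human ABC-DLBCL cells with doxycycline-inducible IκBα–green luciferase fusion and unfused red luciferase, in 0.5% FBS medium; compounds up to 46 uM, 4 h at 37C. Green/red luminescence ratio, filter-overlap corrected, fitted to concentration-response curves.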
# TCR act: T cell receptor activation; primary human leukocytes, anti-CD3, IL-2 HTRF, 48 h; Potency, µM (series often up to 9.22 µM), inactives show at the highest dose activation of IL-2 secretion, actives largely listed as activators; 330,000 tested, under 10 active; note: % of control where 0% means no effect
#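 Primary human leukocytes incubated 48 hr with anti-CD3 beads plus compound, without co-stimulation. Secreted IL-2 measured by HTRF (europium cryptate/d2 anti-IL-2 pair, 320 nm excitation, 665 nm emission).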
# uPA generation: cell surface uPA generation inhibition; cell surface uPA generation assay, qHTS; Potency, µM (titrated, usually from 38.3 µM), inactives show top-dose activity change, negative = inhibition, usual class: inhibitors; hit rate 0.31% among 330,000; AID 540303; active = well fitted inhibition curve with a large enough effect; inconclusive = small, poorly fitted or top-dose-only effect; inactive = no such curve, though single readings can be large or run the other way; tested in mouse RAW 264.7 cells; note: potency is the fitted concentration of half-maximal effect; % is set by controls: 0 for no effect and ±100 for the full control effect; nearly all actives have a fitted effect of over 55% in size
# Vif-APOBEC3G blk: inhibitors of Vif-APOBEC3G interaction; Q9HC16; HeLa A3G-eYFP + Vif (tagged APOBEC3G with the HIV-1 protein that degrades it), YFP fluorescence, overnight; Potency, µM (series often up to 46.1 µM), for the others: at the highest dose activity, negative = active, usual class: inhibitors; hit rate 0.076% among 410,000; note: potency is the fitted concentration of half-maximal effect; % is set by controls: 0 for no effect and ±100 for the full control effect; nearly all actives have a fitted effect of over 60% in size
# Target sequence (Q9HC16 whole entry, looked up): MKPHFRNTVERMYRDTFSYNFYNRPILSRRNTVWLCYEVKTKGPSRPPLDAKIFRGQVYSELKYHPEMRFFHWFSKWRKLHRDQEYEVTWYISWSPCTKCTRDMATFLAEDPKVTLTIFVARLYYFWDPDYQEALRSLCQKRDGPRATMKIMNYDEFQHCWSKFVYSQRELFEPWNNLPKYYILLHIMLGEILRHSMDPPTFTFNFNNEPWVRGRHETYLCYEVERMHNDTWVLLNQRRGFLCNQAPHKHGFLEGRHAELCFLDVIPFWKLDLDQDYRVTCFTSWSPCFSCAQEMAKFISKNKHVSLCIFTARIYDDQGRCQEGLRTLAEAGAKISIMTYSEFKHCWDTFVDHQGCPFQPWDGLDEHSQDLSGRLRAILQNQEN
#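 HeLa cells stably expressing Vif and C-terminally eYFP-tagged A3G, seeded overnight at 37 deg C, then exposed to compound by pintool overnight at 37 deg C. Rise in yellow fluorescence (Ex 488/Em 500-530, Acumen) marks blocked Vif-driven A3G degradation.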
# MBNL1-CUG inh: MBNL1-poly(CUG) RNA binding inhibition; Q9NR56; TR-FRET MBNL1-His/biotin-(CUG)12 binding, 665/545 ratio; Potency, µM (series often up to 57.5 µM), inactives show at the highest dose activity change, negative = inhibition, usual class: inhibitors; hit rate 0.036% among 280,000; AID 2675; active = well fitted inhibition curve with a large enough effect in the signal ratio, with a control signal flat, not every such curve was filed as active; inconclusive = small, poorly fitted or top-dose-only effect, or effect the other way, or a change in a side signal; inactive = no such curve, though single readings can be large or run the other way; the % refers to the signal ratio; note: potency is the fitted concentration of half-maximal effect; % is set by controls: 0 for no effect and ±100 for the full control effect
# Target sequence (Q9NR56 whole entry, looked up): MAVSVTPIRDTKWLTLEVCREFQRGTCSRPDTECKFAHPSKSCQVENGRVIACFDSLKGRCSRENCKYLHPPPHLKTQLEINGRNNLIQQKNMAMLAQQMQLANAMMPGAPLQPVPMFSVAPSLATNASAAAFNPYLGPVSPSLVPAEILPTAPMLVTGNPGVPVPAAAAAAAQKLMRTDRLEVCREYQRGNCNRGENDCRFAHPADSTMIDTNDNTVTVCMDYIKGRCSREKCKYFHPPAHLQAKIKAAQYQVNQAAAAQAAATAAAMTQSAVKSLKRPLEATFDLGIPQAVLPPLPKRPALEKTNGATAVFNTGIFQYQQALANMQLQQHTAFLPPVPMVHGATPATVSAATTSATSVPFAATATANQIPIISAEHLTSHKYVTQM
#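 TR-FRET readout: Ex 340 nm, 665/545 nm emission ratio, normalized to buffer-only (basal) and MBNL1-(CUG)12 controls. Complex of MBNL1-His with Biotin-(CUG)12, compounds 92 nM–58 uM, incubated 60 min at room temperature.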
# Vif-A3F inh: blocks the Vif interaction with APOBEC3F. HeLa A3F-eYFP + Vif (tagged APOBEC3F with the HIV-1 protein that degrades it), YFP fluorescence increase. Potency, µM (doses to about 46.1 µM), without a hit: top-dose activity, negative = active. hit rate 0.2% among 390,000; note: potency is the fitted concentration of half-maximal effect; % of control where 0% means no effect; nearly all actives have a fitted effect of over 65% in size
#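 HeLa cells stably expressing Vif plus C-terminally eYFP-tagged A3F were seeded, incubated overnight at 37 deg C, dosed with compound, incubated overnight again at 37 deg C. Yellow fluorescence (Ex 488/Em 500-530) reported blocked Vif-mediated A3F-eYFP degradation.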
# * hit, by the source's call; ? = inconclusive; nt = no result shown; ! = a repeat was not active; [ ] = remark or other dose. Unless noted, calls come from the whole dose curve; as a rule, active = well fitted curve in the direction sought with a large enough effect; inconclusive = small, poorly fitted or top-dose-only effect, or another doubt; inactive = no such curve, though single readings can be large; an effect the other way counts as inactive or inconclusive.
SMILES,BCR signal inh,TCR act,uPA generation,Vif-APOBEC3G blk,MBNL1-CUG inh,Vif-A3F inh
COc1ccc(-c2nc3c4ccccc4ccn3c2Cc2ccc(C)cc2)cc1OC,nt,nt,nt,-2%,nt,nt
COc1cc2ncnc(N3CCN(C(=O)Nc4ccc(Oc5ccccc5)cc4)CC3)c2cc1OC,nt,nt,nt,0%,nt,nt
COCCCN=C1NN=C(c2cc(C)n(-c3ccccc3F)c2C)CS1,-18%,-5%,6.3µM*,-17%,nt,-4%
Nc1c(Cl)cc(C2=NCCn3nc4cc([N+](=O)[O-])ccc4c32)cc1Cl,?,-5%,-21%,?,nt,-8%
CCc1ccc2oc(-c3ccc(OC)cc3)cc(=Nc3c(C)n(C)n(-c4ccccc4)c3=O)c2c1,?,-5%,8.9µM*,-6%,?,0%
COc1cc2c(cc1OC)/C(=C/c1ccc(N(C)C)cc1)C=C2,nt,nt,nt,2%,nt,nt
Cc1csc(NC(=O)c2ccc(N3CCCC3=O)cc2)n1,?,-15%,2.8µM*,-1%,0%,-7%
CCN(CC)c1ccc(/C=C/c2ccc3ccccc3n2)cc1,nt,nt,nt,3%,nt,nt
O=C(Cn1ncc(Cl)c(Cl)c1=O)N1CCOCC1,?,-31%,-19%,-15%,19%,3%
CC(C)NCC(O)c1ccc(O)c(O)c1 (stereo not given),-1%,10%,?,-3%,-6%,0%
CCCCCCCCCC[n+]1cc(Br)cc(Br)c1,nt,nt,nt,-9%,nt,nt
Oc1[nH]c2ccccc2c1N=Nc1ccccc1Cl,nt,-3%,-2%,-15%,nt,22µM*
Cc1cc(N2CCN(c3ccc(C(F)(F)F)cc3[N+](=O)[O-])CC2)c2ccccc2n1,?,nt,14µM*,6%,?,-26%
Cc1ccc(C(=O)c2cc([N+](=O)[O-])ccc2N2CC(C)OC(C)C2)cc1 (stereo not given),?,-2%[46.1 µM],?,?,?,-4%
COc1cccc(-c2ccc3c(N)c(C(=O)Nc4ccc(C)c(F)c4)sc3n2)c1,nt,nt,nt,-4%,nt,-7%
Cc1ccc(NC(=S)N/N=C2\CCCCC2C)cc1 (stereo not given),3%,-5%,nt,?,5%,22µM*
Oc1c(C(c2ccccc2Cl)N2CCCC2)ccc2cccnc12 (stereo not given),?,-2%,7.9µM*,-25%,8%,?
O=C(CC1CC2CCC1C2)Nc1nc(-c2ccccn2)cs1 (stereo not given),?,1%,-4%,1%,7%,13µM*
CCCn1c2ccccc2c2nnc(SCc3[nH]c(=O)[nH]c3C(=O)CCCCC(=O)OCC)nc21,?,0%[46.1 µM],-3%,-7%,?,4%
COc1cc2c(cc1OC)C(C)N(C(=O)c1c(C)noc1C)CC2 (stereo not given),?,-8%,5µM*,?,-16%,-4%
Nc1c(C(=O)c2ccccc2)sc2nsc(SCCN3CCOCC3)c12,0%,3%,-13%,?,?,3.5µM*
O=C(NCc1cccnc1)/C(=C\c1ccc(-c2ccc(Cl)c(Cl)c2)o1)S(=O)(=O)c1ccccc1,?,-3%[46.1 µM],10µM*,-16%,-8%,-12%
COc1cc(-c2noc(C)c2-c2ccc3[nH]ccc3c2)cc(OC)c1OC,?,-2%,0.56µM*,14µM*!,7%,-1%
Cc1noc(/C=C/c2nn(C)cc2Cl)c1[N+](=O)[O-],?,4%,4.5µM*,?,7%,4%
Cc1ccc(NS(=O)(=O)c2ccc(C(=O)N3CCN(S(=O)(=O)c4ccccc4)CC3)cc2)cc1,0%,0%,7.1µM*,-1%,nt,-19%
SMILES,BCR signal inh,TCR act,uPA generation,Vif-APOBEC3G blk,MBNL1-CUG inh,Vif-A3F inh
COc1ccc(OC)c(/C=C/c2ccc3ccccc3[n+]2C)c1,nt,nt,nt,1%,nt,nt
CCOC(=O)/C=c1/s/c(=C\c2c(OC)ccc3ccccc23)c(=O)n1CC(=O)NCC1CCCO1 (stereo not given),nt,-1%,-6%,11µM*,nt,?
CN1CCN(c2ccc(S(=O)(=O)N3CCOCC3)cc2NC(=O)C2CCCCC2)CC1,nt,-7%,-36%,3%,nt,3%
O=C(Oc1ccc(Cl)c2cccnc12)c1ccco1,?,-4%,-5%,11µM*,13%,-7%
O=C(Nc1nc(-c2ccccn2)cs1)c1ccc(F)c(S(=O)(=O)N2CCOCC2)c1,2%,6%,4µM*,3%,nt,0%
Cc1ccc(C(=O)C[n+]2ccc3ccccc3c2)cc1,?,-7%,1%,-2%,?,-8%
COCCNC(=S)N/N=C(\C)c1ccc(OC(F)F)cc1,?,-3%,-1%,-1%,-2%,25µM*
CCOC(=O)c1c(-c2ccc(OC)cc2)csc1/N=C/C1C(=O)CCCC1=O,9%,4%,-5%,?,12%,25µM*
COc1ccc(CN2CC[C@H]3C=CC[C@@H](C(=O)Nc4ccc(Cl)cc4Cl)[C@H]3C2=O)cc1OC,nt,nt,nt,-7%,nt,nt
CCc1ccc(-n2c(SCC(=O)c3ccc4c(c3)NC(=O)CO4)nc3ccccc3c2=O)cc1,?,7%,9%,0%,-4%,?
CCOC(=O)c1ccc2c(c1)N(C)C(=O)c1ccccc1S2,-9%,-1%,-23%,-1%,-7%,3%
CS(=O)(=O)N1CCN(c2ccccc2NC(=O)c2ccc([N+](=O)[O-])o2)CC1,1%,3%,-12%,?,?,6%
O=C([C@@H]1CC=C[C@@H]2CCN(C3CC3)C(=O)[C@@H]21)N1CCOCC1,nt,nt,nt,1%,nt,nt
NNC(=O)/C(=C/c1cccs1)NC(=O)c1ccccc1Cl,11µM*,nt,-8%,?,12%,-10%
O=C(O)c1c2c(nc3ccccc13)CCCC2,nt,nt,nt,-2%,nt,nt
CCOC(=O)c1ccc(N=c2sc(C(=O)OC)cc(=O)n2-c2ccc(C(=O)OCC)cc2)cc1,1%,-4%,?,?,15%,?
O=C(NCc1ccc2c(c1)OCO2)c1cc([N+](=O)[O-])ccc1N1CCCCC1,23µM*,1%[46.1 µM],-11%,?,?,2%
CCCCC#Cc1ccc2c(c1)COc1c3ccccc3nn1-2,11%,-3%,-2%,1%,-1%,3%
Cc1ccc(C)c(NC(=O)N2CC=C(c3c[nH]c4ccccc34)CC2)c1,nt,nt,nt,?,nt,25µM*
CC(c1ccccc1)N1CCN(C(=O)CCl)CC1 (stereo not given),?,0%,8.9µM*,?,-6%,-6%
COc1cccc(C2CC(c3ccccc3)=NN2S(=O)(=O)c2ccc(C)cc2)c1OC (stereo not given),?,10%,-2%,?,3%,25µM*
COc1cccc(OC)c1-c1cc(CCCc2cc(-c3c(OC)cccc3OC)nc3ccccc23)c2ccccc2n1,nt,nt,nt,-4%,nt,nt
Cc1cc(C)cc(NC(=O)Nn2cnnc2)c1,0%,-1%,0%,1%,?,1%
COc1ccc(N=Cc2c(O)c3ccccc3n2C(C)=O)cc1,?,-6%,-19%,13µM*,?,13µM*
O=C(Nc1cccnc1)c1coc(=O)c2ccccc12,18µM*,-1%,-6%,-6%,-8%,-7%
